The record followed here is PubChem BioAssay (Tox21).

Where “and” joins values, the source holds several entries; their conditions need not be identical. Equal values may be shown once. Results filed as inconclusive are left out. Values without a mark were called inactive. Calls of active or inactive are those of the source. Calls come from the whole dose curve; as a rule, active = well fitted activation curve with a large enough effect in the repeat runs; inconclusive = weak or mixed curves; inactive = no such curve, though single readings can be large or run the other way.
% is set by controls: 0 for no effect and ±100 for the full control effect; potency is the fitted concentration of half-maximal effect.

For this assay, the target named is Nuclear receptor subfamily 1 group I member 3 (Homo sapiens) (UniProt Q14994). The assay is described as follows: qHTS assay to identify small molecule agonists of the constitutive androstane receptor (CAR) signaling pathway (AID 1224839).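 For activation: HepG2 cells stably carrying human CAR and a CYP2B6 luciferase reporter.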 Note: nearly all actives have a fitted effect of over 15% in size. As to conditions: HepG2 hCAR CYP2B6-luciferase, agonist mode, 24 h; series mostly up to 92.4 µM; activation: at the top concentration. In outline: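 HepG2-CYP2B6-hCAR cells, 2500/well, 4 h pre-incubation; compounds 15 conc.; PK11195 0.75 uM final; 24 h, 37 C/5% CO2; ONE-Glo luciferase read.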
Chain of Nuclear receptor subfamily 1 group I member 3 (Homo sapiens) (Q14994 whole entry, looked up): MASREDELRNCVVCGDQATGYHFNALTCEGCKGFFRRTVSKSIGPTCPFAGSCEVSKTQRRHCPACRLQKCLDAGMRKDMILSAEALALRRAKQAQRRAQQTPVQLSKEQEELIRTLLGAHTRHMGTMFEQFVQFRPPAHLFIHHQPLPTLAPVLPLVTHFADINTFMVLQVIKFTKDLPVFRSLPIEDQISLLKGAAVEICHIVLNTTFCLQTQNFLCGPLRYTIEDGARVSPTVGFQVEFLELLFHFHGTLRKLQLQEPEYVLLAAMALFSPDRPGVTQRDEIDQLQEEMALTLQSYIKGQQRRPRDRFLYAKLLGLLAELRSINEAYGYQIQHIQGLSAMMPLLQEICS
(In general: In qHTS, concentration-response curves come from the screen itself.)
In the case of `C#CCO`, the “activation” value is -1.56%.

Turning to `COC(=O)N(OC)c1ccccc1COc1ccn(-c2ccc(Cl)cc2)n1`, the Potency was 24.3 µM (active). `COc1nc(C)nc(NC(=O)NS(=O)(=O)c2ccccc2Cl)n1`: the “activation” value is 1.27%. Still for that read-out and setting: for `ClCBr` the value was 6.58%. As to `c1ccc(N=NNc2ccccc2)cc1`, the Potency is 28.3 µM (active) and 27.3 µM (active). Still for that read-out and setting: for `CN(C)c1ccc(N)cc1` the value was 9.45 µM (active). Consider `CCC1(CC)C(=O)N=C(O)NC1=O`, for which the “activation” value is -3.4%.

For the compound `CC(C)Br`, the “activation” value is 7.49%. Same read-out and setting: the same measure for `C=C(C)C(=O)[O][Sn]([CH2]CCC)([CH2]CCC)[CH2]CCC`: -25.9%; for `O=S(=O)(O)F`: 1.4%; for `O=[N+]([O-])c1ccccc1-c1ccccc1`: 6.63%.

As to `CO/N=C(\C(=O)OC)c1ccccc1CO/N=C(\C)c1cccc(C(F)(F)F)c1`, the Potency is 8.63 µM (active).
